Source: PubChem BioAssay
Calls of active or inactive are those of the source.

Columns and labels:
[1] = small molecules captured by biotinylated probe aFSTL3 – biochemical, small-molecule microarray, fluorescence 635/667, stem cell growth factor project, primary screen (AID 1064); conditions: higher = more signal;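 note: measures binding of the biotinylated anti-FSTL3 antibody to printed compounds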
[2] = binders from COS7 lysate, DM2A8 probe, primary screen, torsin A project, cell lysate, small-molecule microarray, fluorescence 635/667 (AID 1065); conditions: higher = more signal, COS7 lysate expressing mutant human TOR1A
[3] = small molecules captured by biotinylated probe aFGF2 – biochemical, small-molecule microarray, fluorescence 635/667, stem cell growth factor project, primary screen (AID 1067); conditions: higher = more signal;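 note: measures binding of biotinylated aFGF2 protein to printed compounds on slides; z-score merges feature fluorescence and signal-to-noise across triplicate slides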
[4] = small molecules captured by biotinylated probe aFGF10 – biochemical, small-molecule microarray, fluorescence 635/667, stem cell growth factor project, primary screen (AID 1071); conditions: higher = more signal;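 note: score merges 667 nm spot intensity and signal to noise from triplicate slides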
[5] = target: Neurogenic locus notch homolog protein 2 (Homo sapiens) (UniProt Q04721); test: small molecules binding Notch2 protein – biochemical, small-molecule microarray, 635 nm fluorescence, stem cell growth factors, primary screen (AID 1073); conditions: higher = more signal
[6] = target: Pro-neuregulin-1, membrane-bound isoform (Homo sapiens) (UniProt Q02297); test: small molecules binding neuregulin-1 protein – biochemical, small-molecule microarray, fluorescence 635/667, psychiatric disease protein project, primary screen (AID 1075); conditions: NRG1 binding, 635 nm fluorescence, higher = more signal;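 note: score combines 667 nm spot fluorescence with signal to noise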
[7] = system: Neuregulin-1 EGF-like domain; test: small molecules binding NRG1 EGF domain – biochemical, small-molecule microarray, 635 nm fluorescence, primary screen (AID 1081); conditions: higher = more signal;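 note: binding of the protein to compounds printed on small-molecule microarray slides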
[8] = FRG1 expression reporter modulators in myotubes – cell-based, C2C12 myotubes, firefly/Renilla luciferase, luminescence, FRG1 inhibition for FSHD, primary screen (AID 1084); conditions: FRG1 promoter luciferase, higher = more signal, called active from +8 up or from −8 down
[9] = small molecules captured by biotinylated probe aFST – biochemical, small-molecule microarray, fluorescence 635/667, stem cell growth factor project, primary screen (AID 1086); conditions: higher = more signal;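 note: score merges 667 nm fluorescence with signal-to-noise of each printed compound spot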
[10] = binders of probe aHhip on microarray, primary screen, stem cell growth factor project, biochemical, small-molecule microarray, fluorescence 635/667 (AID 1087); conditions: higher = more signal;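 note: score merges spot fluorescence at 667nm with spot signal to noise ratio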
[11] = system: PRMT1 (protein arginine N-methyltransferase 1); test: small molecules binding arginine methyltransferase PRMT1 – biochemical, small-molecule microarray, 635 nm fluorescence, primary screen (AID 1088); conditions: higher = more signal;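 note: binding of Prmt1 protein to compounds spotted on small-molecule microarray slides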
[12] = growth effects on S. cerevisiae YJM789 – YJM789 clinical isolate, OD600, 24 h, basal, primary screen (AID 1089); conditions: higher = more signal, called active from +8 up or from −8 down;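 note: growth of clinical yeast isolate S. cerevisiae YJM 789 seeded 1000 cells per well; test concentration not given here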
[13] = S. pombe growth modifiers, basal conditions – strain 972, OD600, 24 h, no modulator, primary screen (AID 1090);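 note: basal condition with compound alone and no growth modifier present; test concentration not given here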; conditions: S. pombe 972 growth, higher = more signal, called active from +8 up or from −8 down
[14] = budding yeast growth modifiers under rapamycin – strain BY4716, OD600, 96 h, primary screen (AID 1091); note: test concentration not given here; conditions: S. cerevisiae BY4716 + rapamycin, higher = more signal, called active from +8 up or from −8 down
[15] = target: Torsin-1A-interacting protein 2 (Homo sapiens) (UniProt Q8NFQ8); test: small molecules binding lysate-expressed LULL1 – cell lysate, human LULL1 lysate, 635/667 nm fluorescence, primary screen (AID 1092); conditions: small-molecule microarray, hLULL1 lysate binding, 635 nm fluorescence; higher = more signal;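 note: probe is lysate of COS7 cells overexpressing human LULL1; score merges per-feature 667 nm fluorescence with signal-to-noise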
[16] = optical density change of DRC41 E. coli – strain DRC41, OD650, 24 h, E. coli filamentation project, primary screen (AID 1093);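 note: MC1000 strain lacking acrAB efflux and sulA so SOS filamentation is blocked; test concentration not given here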; conditions: E. coli DRC41 growth, higher = more signal, called active from +8 up or from −8 down
[17] = probe aLefty2 binding to arrayed compounds – biochemical, biotinylated probe, 635/667 nm fluorescence, primary screen (AID 1094); conditions: small-molecule microarray, higher = more signal;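 note: score merges spot fluorescence near 667 nm with spot signal-to-noise ratio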

Torsin-1A-interacting protein 2 (Homo sapiens), sequence (Q8NFQ8 whole entry, looked up): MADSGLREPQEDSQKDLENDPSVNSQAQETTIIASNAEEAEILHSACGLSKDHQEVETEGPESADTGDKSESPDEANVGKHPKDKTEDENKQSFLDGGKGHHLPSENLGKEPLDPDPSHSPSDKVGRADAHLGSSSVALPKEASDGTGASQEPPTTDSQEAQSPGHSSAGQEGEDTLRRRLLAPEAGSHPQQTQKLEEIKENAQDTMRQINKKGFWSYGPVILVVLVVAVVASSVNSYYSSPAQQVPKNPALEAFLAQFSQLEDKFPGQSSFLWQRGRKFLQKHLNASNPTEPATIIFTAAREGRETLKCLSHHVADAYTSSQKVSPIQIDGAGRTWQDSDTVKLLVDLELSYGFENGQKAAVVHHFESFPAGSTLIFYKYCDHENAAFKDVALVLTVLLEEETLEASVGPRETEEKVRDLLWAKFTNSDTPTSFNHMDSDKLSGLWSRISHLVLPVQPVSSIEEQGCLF
Pro-neuregulin-1, membrane-bound isoform (Homo sapiens), sequence (Q02297 whole entry, looked up, the tested form may be a part, canonical isoform): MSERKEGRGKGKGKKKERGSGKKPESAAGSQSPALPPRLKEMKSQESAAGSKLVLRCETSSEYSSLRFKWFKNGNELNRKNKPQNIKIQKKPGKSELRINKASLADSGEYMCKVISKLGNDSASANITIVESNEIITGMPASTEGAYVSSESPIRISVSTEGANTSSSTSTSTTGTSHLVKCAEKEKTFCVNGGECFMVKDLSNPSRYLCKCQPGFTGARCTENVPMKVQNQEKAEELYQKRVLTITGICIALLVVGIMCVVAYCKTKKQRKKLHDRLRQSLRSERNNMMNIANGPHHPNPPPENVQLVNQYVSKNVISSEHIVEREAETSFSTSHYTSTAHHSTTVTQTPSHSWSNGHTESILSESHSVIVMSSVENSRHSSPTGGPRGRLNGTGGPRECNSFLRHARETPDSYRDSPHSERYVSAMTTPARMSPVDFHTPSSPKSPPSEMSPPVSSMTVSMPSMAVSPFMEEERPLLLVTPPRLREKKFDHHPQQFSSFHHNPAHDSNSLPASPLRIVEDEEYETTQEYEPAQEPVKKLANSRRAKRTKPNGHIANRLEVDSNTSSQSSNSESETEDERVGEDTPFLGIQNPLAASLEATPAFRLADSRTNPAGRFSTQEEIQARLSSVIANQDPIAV
Neurogenic locus notch homolog protein 2 (Homo sapiens), sequence (Q04721 whole entry, looked up, canonical isoform): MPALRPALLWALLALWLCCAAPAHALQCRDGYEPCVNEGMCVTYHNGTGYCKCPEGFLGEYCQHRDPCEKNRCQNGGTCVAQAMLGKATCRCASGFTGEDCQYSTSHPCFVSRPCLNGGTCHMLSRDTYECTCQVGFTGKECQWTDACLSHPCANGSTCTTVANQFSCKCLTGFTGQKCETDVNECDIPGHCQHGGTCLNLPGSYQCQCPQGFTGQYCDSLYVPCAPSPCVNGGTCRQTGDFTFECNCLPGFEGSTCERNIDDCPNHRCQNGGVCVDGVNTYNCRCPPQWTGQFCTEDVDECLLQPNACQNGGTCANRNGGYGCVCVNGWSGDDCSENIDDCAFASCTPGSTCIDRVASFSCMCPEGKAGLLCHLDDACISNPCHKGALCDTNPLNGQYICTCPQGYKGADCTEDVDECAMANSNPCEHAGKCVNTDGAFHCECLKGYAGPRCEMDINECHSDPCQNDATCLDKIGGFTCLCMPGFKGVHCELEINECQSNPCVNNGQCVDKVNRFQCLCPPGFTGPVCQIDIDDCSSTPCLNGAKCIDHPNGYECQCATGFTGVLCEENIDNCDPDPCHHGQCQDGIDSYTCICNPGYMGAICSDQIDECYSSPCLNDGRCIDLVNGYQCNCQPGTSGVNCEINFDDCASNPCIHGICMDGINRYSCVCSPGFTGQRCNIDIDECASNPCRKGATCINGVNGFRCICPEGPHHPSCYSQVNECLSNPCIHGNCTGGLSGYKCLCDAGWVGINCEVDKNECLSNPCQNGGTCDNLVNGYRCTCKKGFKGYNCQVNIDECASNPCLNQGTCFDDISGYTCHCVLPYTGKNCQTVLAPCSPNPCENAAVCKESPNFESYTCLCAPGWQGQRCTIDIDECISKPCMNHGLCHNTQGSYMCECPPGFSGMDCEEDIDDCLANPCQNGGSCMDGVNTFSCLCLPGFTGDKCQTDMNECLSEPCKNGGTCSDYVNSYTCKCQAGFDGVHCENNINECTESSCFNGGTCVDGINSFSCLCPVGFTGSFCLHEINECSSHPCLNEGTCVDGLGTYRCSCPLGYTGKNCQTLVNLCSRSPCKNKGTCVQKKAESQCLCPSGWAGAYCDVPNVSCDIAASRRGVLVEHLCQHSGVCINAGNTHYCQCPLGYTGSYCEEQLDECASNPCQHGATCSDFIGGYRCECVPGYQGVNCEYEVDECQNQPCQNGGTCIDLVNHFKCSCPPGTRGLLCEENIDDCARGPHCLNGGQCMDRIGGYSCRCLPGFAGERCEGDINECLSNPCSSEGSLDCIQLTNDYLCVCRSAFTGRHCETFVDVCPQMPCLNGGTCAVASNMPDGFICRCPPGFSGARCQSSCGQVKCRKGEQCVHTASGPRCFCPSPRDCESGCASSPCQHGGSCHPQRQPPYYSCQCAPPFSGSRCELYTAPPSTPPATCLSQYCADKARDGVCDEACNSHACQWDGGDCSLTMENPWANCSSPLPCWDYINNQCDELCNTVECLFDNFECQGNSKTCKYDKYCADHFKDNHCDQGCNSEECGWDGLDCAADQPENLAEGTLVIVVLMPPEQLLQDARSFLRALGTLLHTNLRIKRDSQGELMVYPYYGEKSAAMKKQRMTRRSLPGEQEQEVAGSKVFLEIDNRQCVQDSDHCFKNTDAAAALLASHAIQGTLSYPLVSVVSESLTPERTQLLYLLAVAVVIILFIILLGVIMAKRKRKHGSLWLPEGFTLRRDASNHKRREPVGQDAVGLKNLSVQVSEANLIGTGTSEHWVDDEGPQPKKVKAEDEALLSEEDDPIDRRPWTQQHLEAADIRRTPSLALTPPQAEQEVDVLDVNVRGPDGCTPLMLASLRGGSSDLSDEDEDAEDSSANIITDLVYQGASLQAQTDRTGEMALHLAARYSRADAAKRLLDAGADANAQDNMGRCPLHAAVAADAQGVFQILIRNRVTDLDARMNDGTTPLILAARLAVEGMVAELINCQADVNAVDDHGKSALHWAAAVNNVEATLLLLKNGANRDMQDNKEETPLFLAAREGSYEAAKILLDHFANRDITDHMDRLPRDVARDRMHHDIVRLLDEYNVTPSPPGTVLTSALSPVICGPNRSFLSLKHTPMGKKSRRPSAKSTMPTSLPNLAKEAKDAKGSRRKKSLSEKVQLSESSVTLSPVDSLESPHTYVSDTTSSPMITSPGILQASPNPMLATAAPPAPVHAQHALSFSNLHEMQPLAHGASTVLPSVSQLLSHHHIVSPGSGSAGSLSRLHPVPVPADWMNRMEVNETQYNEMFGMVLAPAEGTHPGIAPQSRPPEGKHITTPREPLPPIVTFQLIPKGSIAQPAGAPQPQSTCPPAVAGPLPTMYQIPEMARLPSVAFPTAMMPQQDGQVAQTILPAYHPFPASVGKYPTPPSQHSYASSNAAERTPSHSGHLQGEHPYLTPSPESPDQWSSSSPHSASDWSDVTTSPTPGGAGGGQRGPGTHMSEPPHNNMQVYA

Structure (SMILES) | composite z-score [1] | composite z-score [2] | composite z-score [3] | composite z-score [4] | composite z-score [5] | composite z-score [6] | composite z-score [7] | z-score [8] | composite z-score [9] | composite z-score [10] | composite z-score [11] | z-score [12] | z-score [13] | z-score [14] | composite z-score [15] | z-score [16] | composite z-score [17]
COc1ccc([Si](C)(C)[C@@H]2[C@@H](CC(=O)N3CCC[C@H]3CO)O[C@]3(C(=O)N(Cc4ccc(I)cc4)c4ccccc43)[C@H]2C)cc1 | 0.035 | 0.356 | -0.142 | 0.254 | 0.806 | 0.805 | 1.22 | -1.71 (inactive) | 0.357 | 0.281 | 1.56 | -1.41 (inactive) | -0.398 (inactive) | -0.309 (inactive) | 1.53 | 2.22 (inactive) | 0.0662
CC(C)C(CO)N1C(=O)[C@@H]2C3C(=O)OCCC/C=C\[C@H]3OC23C=CCN(C(C)C)C(=O)[C@@H]13 (some centres undefined) | 0.303 | 0.716 | -0.116 | -0.836 | -1.43 | 2.17 | 0.784 | 0.366 (inactive) | -0.381 | -0.0994 | 0.613 | -1.1 (inactive) | -1.55 (inactive) | -1.1 (inactive) | 2.65 | 2.41 (inactive) | 0.727
C[N+](C)(C)CCCC[C@@H]1NC(=O)[C@@H]2C[C@H](C(=O)NCCCCCNC(=O)CS)[C@H](c3ccc(O)cc3)N2C1=O | 0.152 | 0.338 | -0.14 | -1.01 | -1.26 | 1.94 | 1.23 | 1.26 (inactive) | -0.288 | 0.0274 | 1.08 | -1.44 (inactive) | -1.73 (inactive) | -0.905 (inactive) | 2.1 | 1.39 (inactive) | -0.188
[N-]=[N+]=NCc1ccccc1C[C@@]1(C(=O)O)N=C(c2ccc(OCCCO)cc2)O[C@@H]1c1ccccc1 | 0.673 | -0.231 | -0.134 | -0.927 | -0.0526 | 1.86 | 0.754 | -1.08 (inactive) | 0.0724 | -0.226 | 0.244 | -0.921 (inactive) | -1.23 (inactive) | -1.22 (inactive) | 2.45 | 0.41 (inactive) | 0.0424
CC(=O)OC(C/C=C\B1OC(C)(C)C(C)(C)O1)c1ccccc1 (centres undefined) | 0.696 | 0.0193 | -0.038 | -1.06 | -0.542 | -0.451 | -0.679 | -1.52 (inactive) | -0.0273 | -0.353 | -0.0413 | -2.82 (inactive) | -4.32 (inactive) | -3.49 (inactive) | -0.126 | -3.15 (inactive) | -0.0231
C=CCC(OC(C)=O)[C@@H]1[C@@H](N(Cc2ccc(-c3cccc(C(F)(F)F)c3)o2)C(=O)c2ccc(-c3ccccc3)cc2)c2cc(OCCCO)ccc2N1C(=O)Cc1ccc(OC)cc1 (some centres undefined) | 0.365 | -0.338 | -0.1 | -0.394 | -0.654 | -0.61 | -0.663 | -0.981 (inactive) | 0.258 | -0.0324 | -0.305 | -0.933 (inactive) | -1.88 (inactive) | -0.82 (inactive) | -0.0364 | 1.84 (inactive) | 0.0236
CCOC(=O)C[C@H]1[C@H](OC(=O)c2ccc(-c3ccccc3)cc2)[C@@H](NC(=O)c2ccccc2)c2cc(OCCCO)ccc2N1C(=O)c1ccccc1 | -0.3 | 0.707 | 0.0216 | 0.281 | 0.741 | 0.622 | 0.773 | -0.867 (inactive) | 0.515 | 0.201 | 1.35 | -1.08 (inactive) | -1.94 (inactive) | -0.596 (inactive) | 1.69 | 2.17 (inactive) | 0.0921
